Measured values from PubChem BioAssay (EPA / NIEHS).
Records with an inconclusive call do not appear. The source made the active and inactive calls. The calls were made as follows, unless noted: active = hit-call score of the fitted dose curve at least 0.9, where 1 is the maximum; inconclusive = response in the unintended direction; inactive = score below 0.9.

Key:
[1] = ATG_TCF_b_cat_CIS: Attagene CIS-FACTORIAL HepG2 Assay for human T-Cell-Factor with beta-catenin (TCF/b-cat) (AID 2282965; active = hit-call score of the fitted dose curve at least 0.9, where 1 is the maximum; inactive = score below 0.9); details: HepG2 TCF/beta-catenin cis-reporter transcription, actives raise or lower the signal
Outline: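 Endogenous transcription factor activity is captured through cis-promoter reporter constructs transiently introduced into human HepG2 liver cells. Induced reporter mRNA is measured after 24 h and fitted bidirectionally relative to DMSO.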

[2] = ATG_TAL_CIS: Attagene CIS-FACTORIAL HepG2 Assay for human TAL Basal Promoter (AID 2282966; active = hit-call score of the fitted dose curve at least 0.9, where 1 is the maximum; inactive = score below 0.9;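 also: background control endpoint measuring basal TAL promoter reporter mRNA not a specific factor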); details: HepG2 Attagene cis-factorial TAL promoter reporter; actives raise or lower the signal
Outline: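 Steps: transfect HepG2 with multiple reporter transcription units; dose 24 h; isolate RNA, reverse-transcribe, PCR-amplify, label with 6-FAM, digest with HpaI; resolve by capillary electrophoresis. Bidirectional fitting against DMSO baseline.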

[3] = ATG_TGFb_CIS: Attagene CIS-FACTORIAL HepG2 Assay for human Transforming Growth Factor (TGF) (AID 2282967; active = hit-call score of the fitted dose curve at least 0.9, where 1 is the maximum; inactive = score below 0.9); details: HepG2 Attagene CIS TGFb reporter, mRNA transcription; actives raise or lower the signal
Outline: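 Liver HepG2 line, cis-factorial reporter panel, 24 h dosing. Quantitation: RT-PCR products labeled with 6-FAM, cut with HpaI, resolved by capillary electrophoresis; DMSO-referenced bidirectional analysis.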

[4] = ATG_VDRE_CIS: Attagene CIS-FACTORIAL HepG2 Assay for human Vitamin D Receptor Element (VDRE) (AID 2282968; active = hit-call score of the fitted dose curve at least 0.9, where 1 is the maximum; inactive = score below 0.9); details: HepG2 VDRE cis-reporter transcription, actives raise or lower the signal
Outline: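 In transiently transfected HepG2 liver cells, gain or loss of reporter mRNA after 24 h exposure is scored relative to DMSO, using fluorescence detection by capillary electrophoresis of RT-PCR products.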

[5] = target: Estrogen receptor (Homo sapiens) (UniProt P03372); assay: ATG_ERa_TRANS: Attagene TRANS-FACTORIAL HepG2 Assay for human Estrogen Receptor alpha (ERa) (AID 2282970); details: HepG2 Attagene TRANS ERa GAL4 reporter, mRNA
Outline: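 Multiplexed cell-based reporter format in HepG2: chimeric ERa-Gal4 protein drives GAL4-UAS reporter transcription. Fluorescent reporter mRNA quantified by capillary electrophoresis 24 hours after dosing; endpoint fitted as signal gain against DMSO.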

[6] = target: X-box-binding protein 1 (Homo sapiens) (UniProt P17861); assay: ATG_Xbp1_CIS: Attagene CIS-FACTORIAL HepG2 Assay for human X-box Binding Protein 1 (XBP1) (AID 2282972; active = hit-call score of the fitted dose curve at least 0.9, where 1 is the maximum; inactive = score below 0.9); details: HepG2 XBP1 cis-element reporter, Attagene multiplex; actives raise or lower the signal
Outline: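 After a 24-hour chemical exposure of HepG2 cells carrying cis-regulated reporters, reporter mRNA levels are assessed. Quantification uses RT-PCR, 6-FAM labelling and capillary electrophoresis. Gain- or loss-of-signal is fitted against DMSO.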

[7] = ATG_M_19_TRANS: Attagene TRANS-FACTORIAL HepG2 Assay for M19 Transcription Factor (Internal Marker) (AID 2282974); details: HepG2 Attagene TRANS-FACTORIAL M19 internal marker reporter
Outline: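 Background-control readout: after 24 h chemical exposure of transfected HepG2 carrying GAL4-driven reporter units, RNA was reverse-transcribed, amplified, fluorescently labeled and sized by capillary electrophoresis; gain-of-signal fit against DMSO.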

[8] = ATG_Hpa5_TRANS: Attagene TRANS-FACTORIAL HepG2 Assay for human GAL4-Hpa5 Hepatocyte Transcription Factor Basal Promoter (AID 2282975); details: HepG2 Attagene GAL4-Hpa5 transcription reporter;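 also: hits are increases in reporter mRNA over DMSO baseline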
Outline: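 Basal-promoter GAL4 background control within the HepG2 trans-factorial panel of transiently transfected reporter units. Reporter mRNA is measured 24 h after dosing by RT-PCR and capillary electrophoresis, fitted for gain of signal versus DMSO.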

[9] = ATG_GAL4_TRANS: Attagene TRANS-FACTORIAL HepG2 Assay for GAL4 (Internal Marker) (AID 2282976); details: HepG2 Attagene TRANS GAL4 internal marker reporter
Outline: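 Liver HepG2 line bearing multiplexed GAL4-UAS reporter constructs; 24 h chemical treatment. Transcripts were quantified as fluorescent fragments on capillary electrophoresis after RT-PCR and HpaI cut, with activity fitted upward from DMSO.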

[10] = target: Oxysterols receptor LXR-alpha (Homo sapiens) (UniProt Q13133); assay: ATG_LXRa_TRANS: Attagene TRANS-FACTORIAL HepG2 Assay for human Liver X Receptor alpha (LXRa) (AID 2282980); details: HepG2 Attagene TRANS reporter, LXRa transactivation
Outline: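 In this multiplexed TRANS system, compounds act on HepG2 cells carrying GAL4-UAS reporter units and a receptor-GAL4 fusion for 24 h. Induced reporter RNA is amplified, fluorescently labelled and sized by capillary electrophoresis, with DMSO as baseline.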

[11] = target: Oxysterols receptor LXR-beta (Homo sapiens) (UniProt P55055); assay: ATG_LXRb_TRANS: Attagene TRANS-FACTORIAL HepG2 Assay for human Liver X Receptor beta (LXRb) (AID 2282981); details: HepG2 Attagene TRANS GAL4-LXRb reporter, mRNA
Outline: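 Cells: HepG2, transiently transfected with GAL4-UAS reporter units plus LXRb-Gal4 fusion. Treatment: 24 h. Detection: reporter mRNA by RT-PCR, 6-FAM labelling, HpaI digestion, capillary electrophoresis.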

[12] = ATG_M_06_TRANS: Attagene TRANS-FACTORIAL HepG2 Assay for M06 Transcription Factor (Internal Marker) (AID 2282983); details: HepG2 Attagene TRANS M06 internal marker reporter;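 also: reporter transcript level by RT-PCR then capillary electrophoresis fluorescence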
Outline: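 Internal-marker background readout from a multiplexed TRANS reporter system in HepG2; 24 h dosing; mRNA induction quantified by RT-PCR plus capillary electrophoresis fluorescence; DMSO as negative control and baseline.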

[13] = ATG_M_32_TRANS: Attagene TRANS-FACTORIAL HepG2 Assay for M32 Transcription Factor (Internal Marker) (AID 2282984); details: HepG2 Attagene TRANS M32 internal marker reporter
Outline: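 Using transiently transfected HepG2 cells exposed to test chemicals for 24 h, reporter transcripts are converted to labelled cDNA fragments and quantified by capillary electrophoresis. DMSO defines the activity baseline.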

[14] = target: Nuclear receptor subfamily 4 group A member 2 (Homo sapiens) (UniProt P43354); assay: ATG_NURR1_TRANS: Attagene TRANS-FACTORIAL HepG2 Assay for human Nuclear Receptor Related Protein 1 (NURR1) (AID 2282985); details: HepG2 Attagene TRANS reporter, mRNA readout
Outline: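 Cells: HepG2, transiently transfected. Exposure: 24 h. Detection: fluorescence of labelled RT-PCR products separated by capillary electrophoresis; upward fit versus DMSO.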

[15] = target: Transcriptional activator Myb (Homo sapiens) (UniProt P10242); assay: ATG_Myb_CIS: Attagene CIS-FACTORIAL HepG2 Assay for human Myeloblastosis (Myb) Proto-Oncogene Transcription Factor (AID 2282986; active = hit-call score of the fitted dose curve at least 0.9, where 1 is the maximum; inactive = score below 0.9); details: HepG2 Attagene CIS-FACTORIAL Myb reporter transcription; actives raise or lower the signal
Outline: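 Reporter mRNA is quantified by RT-PCR and capillary electrophoresis 24 h after dosing HepG2 cells transfected with cis-regulated reporter units, which track endogenous transcription factor activity. Gain and loss of signal are fitted versus DMSO baseline.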

[16] = target: Nuclear respiratory factor 1 (Homo sapiens) (UniProt Q16656); assay: ATG_NRF1_CIS: Attagene CIS-FACTORIAL HepG2 Assay for human Nuclear Respiratory Factor 1 (NRF1) Orphan Gene (AID 2282987; active = hit-call score of the fitted dose curve at least 0.9, where 1 is the maximum; inactive = score below 0.9); details: HepG2 NRF1 cis-element reporter, Attagene multiplex; actives raise or lower the signal
Outline: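 Endogenous NRF1-driven reporter transcription in transfected HepG2 cells after 24 h treatment. Readout: RT-PCR products, 6-FAM labelled and resolved by capillary electrophoresis; changes fitted both directions relative to DMSO.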

[17] = target: Nuclear receptor subfamily 1 group I member 3 (Homo sapiens) (UniProt Q14994); assay: ATG_CAR_TRANS: Attagene TRANS-FACTORIAL HepG2 Assay for human Constitutive Androstane Receptor (CAR) (AID 2282969); details: HepG2 Attagene TRANS-FACTORIAL CAR reporter;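 also: activators raise reporter mRNA above DMSO so AC50 marks induction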
Outline: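 Readout is reporter mRNA induction, quantified by fluorescent primer extension and capillary electrophoresis after RT-PCR. Cells were HepG2 transiently carrying chimeric NR-Gal4 constructs with GAL4-UAS reporters, treated for 24 h; activity scored upward from DMSO.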

[18] = target: Bile acid receptor (Homo sapiens) (UniProt Q96RI1); assay: ATG_FXR_TRANS: Attagene TRANS-FACTORIAL HepG2 Assay for Farnesoid X Receptor (FXR) (AID 2282979); details: HepG2 Attagene TRANS FXR-GAL4 reporter transcription;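 also: hits raise reporter mRNA above DMSO so AC50 marks FXR activation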
Outline: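 After 24 h chemical treatment of transfected HepG2 cells, GAL4-UAS reporter transcripts driven by an exogenous FXR-GAL4 fusion were measured by RT-PCR and capillary electrophoresis. Increases over DMSO were fitted.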

Measured: AC50

Sequence of Oxysterols receptor LXR-beta (Homo sapiens) (P55055 whole entry, looked up, the tested form may be a part): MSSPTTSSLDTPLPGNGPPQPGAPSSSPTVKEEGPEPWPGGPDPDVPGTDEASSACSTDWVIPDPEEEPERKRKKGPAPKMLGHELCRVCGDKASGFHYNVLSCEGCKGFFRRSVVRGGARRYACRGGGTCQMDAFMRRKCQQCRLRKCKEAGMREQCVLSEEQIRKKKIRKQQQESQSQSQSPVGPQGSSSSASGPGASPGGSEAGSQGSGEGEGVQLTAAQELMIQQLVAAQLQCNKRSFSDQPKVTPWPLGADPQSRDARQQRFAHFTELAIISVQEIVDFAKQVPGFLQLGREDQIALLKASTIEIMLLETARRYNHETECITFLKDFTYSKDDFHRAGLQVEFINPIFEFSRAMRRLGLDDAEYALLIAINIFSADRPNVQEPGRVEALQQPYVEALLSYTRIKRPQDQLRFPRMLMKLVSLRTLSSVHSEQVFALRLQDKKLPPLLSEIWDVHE
Sequence of Nuclear respiratory factor 1 (Homo sapiens) (Q16656 whole entry, looked up): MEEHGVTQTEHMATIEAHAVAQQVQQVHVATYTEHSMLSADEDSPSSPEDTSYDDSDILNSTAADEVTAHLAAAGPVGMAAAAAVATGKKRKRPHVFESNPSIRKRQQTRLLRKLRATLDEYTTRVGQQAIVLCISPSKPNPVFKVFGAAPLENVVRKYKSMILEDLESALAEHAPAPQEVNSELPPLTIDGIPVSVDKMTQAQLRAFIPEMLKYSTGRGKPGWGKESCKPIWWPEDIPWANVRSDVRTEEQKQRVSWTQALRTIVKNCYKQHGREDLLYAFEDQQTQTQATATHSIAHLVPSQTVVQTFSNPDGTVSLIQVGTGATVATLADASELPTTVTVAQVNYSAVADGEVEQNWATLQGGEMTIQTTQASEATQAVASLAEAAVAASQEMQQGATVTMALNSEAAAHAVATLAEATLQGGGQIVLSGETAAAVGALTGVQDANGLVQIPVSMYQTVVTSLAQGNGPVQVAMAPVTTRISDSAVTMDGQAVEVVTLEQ
Sequence of Transcriptional activator Myb (Homo sapiens) (P10242 whole entry, looked up): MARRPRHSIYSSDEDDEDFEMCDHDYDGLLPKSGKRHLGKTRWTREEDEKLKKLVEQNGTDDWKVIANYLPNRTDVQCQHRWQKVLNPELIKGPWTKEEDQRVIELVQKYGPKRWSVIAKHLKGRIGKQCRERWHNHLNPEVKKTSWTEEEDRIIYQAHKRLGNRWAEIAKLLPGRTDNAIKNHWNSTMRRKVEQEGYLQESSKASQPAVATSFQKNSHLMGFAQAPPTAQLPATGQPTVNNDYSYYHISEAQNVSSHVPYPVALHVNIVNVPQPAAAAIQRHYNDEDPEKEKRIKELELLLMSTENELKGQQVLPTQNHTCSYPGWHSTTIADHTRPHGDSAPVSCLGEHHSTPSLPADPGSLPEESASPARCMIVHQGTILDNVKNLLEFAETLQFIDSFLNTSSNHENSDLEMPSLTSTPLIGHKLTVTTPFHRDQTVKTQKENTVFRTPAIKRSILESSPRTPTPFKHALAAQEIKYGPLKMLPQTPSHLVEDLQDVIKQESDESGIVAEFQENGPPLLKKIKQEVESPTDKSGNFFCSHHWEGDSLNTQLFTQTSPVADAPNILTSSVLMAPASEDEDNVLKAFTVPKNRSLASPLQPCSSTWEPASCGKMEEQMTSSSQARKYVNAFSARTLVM
Sequence of Nuclear receptor subfamily 1 group I member 3 (Homo sapiens) (Q14994 whole entry, looked up, the tested form may be a part): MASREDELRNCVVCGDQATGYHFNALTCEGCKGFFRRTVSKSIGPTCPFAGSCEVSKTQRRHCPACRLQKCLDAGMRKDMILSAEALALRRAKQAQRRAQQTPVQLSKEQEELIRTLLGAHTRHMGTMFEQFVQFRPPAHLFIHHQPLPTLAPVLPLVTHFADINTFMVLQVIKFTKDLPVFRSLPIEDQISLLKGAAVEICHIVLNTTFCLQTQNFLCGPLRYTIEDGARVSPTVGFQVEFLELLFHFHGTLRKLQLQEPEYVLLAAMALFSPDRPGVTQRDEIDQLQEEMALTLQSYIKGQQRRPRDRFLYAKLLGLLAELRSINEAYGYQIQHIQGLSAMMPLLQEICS
Sequence of X-box-binding protein 1 (Homo sapiens) (P17861 whole entry, looked up): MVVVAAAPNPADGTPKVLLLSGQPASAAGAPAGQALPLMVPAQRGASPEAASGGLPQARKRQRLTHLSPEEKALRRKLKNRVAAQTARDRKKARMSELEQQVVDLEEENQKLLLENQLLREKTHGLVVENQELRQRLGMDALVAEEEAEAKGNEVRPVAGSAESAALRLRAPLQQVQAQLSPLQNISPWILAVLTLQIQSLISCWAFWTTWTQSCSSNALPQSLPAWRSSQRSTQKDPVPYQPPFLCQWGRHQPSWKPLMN
Sequence of Nuclear receptor subfamily 4 group A member 2 (Homo sapiens) (P43354 whole entry, looked up): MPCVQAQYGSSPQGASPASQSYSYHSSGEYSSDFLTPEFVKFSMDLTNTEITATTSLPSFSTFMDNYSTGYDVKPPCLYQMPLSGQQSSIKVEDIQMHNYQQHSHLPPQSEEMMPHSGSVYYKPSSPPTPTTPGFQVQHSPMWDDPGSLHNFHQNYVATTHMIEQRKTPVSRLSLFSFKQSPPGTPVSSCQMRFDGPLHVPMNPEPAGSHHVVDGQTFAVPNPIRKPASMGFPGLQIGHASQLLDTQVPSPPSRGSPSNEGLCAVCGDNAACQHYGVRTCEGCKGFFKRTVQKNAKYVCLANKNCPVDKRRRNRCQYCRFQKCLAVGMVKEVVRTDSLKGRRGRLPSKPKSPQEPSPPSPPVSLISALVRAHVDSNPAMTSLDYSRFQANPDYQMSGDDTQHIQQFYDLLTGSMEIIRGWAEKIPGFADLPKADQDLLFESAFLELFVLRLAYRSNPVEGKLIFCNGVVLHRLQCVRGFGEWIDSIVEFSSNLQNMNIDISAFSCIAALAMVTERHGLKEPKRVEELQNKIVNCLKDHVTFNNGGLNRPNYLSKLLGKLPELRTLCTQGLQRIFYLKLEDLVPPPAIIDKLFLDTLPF
Sequence of Oxysterols receptor LXR-alpha (Homo sapiens) (Q13133 whole entry, looked up, the tested form may be a part): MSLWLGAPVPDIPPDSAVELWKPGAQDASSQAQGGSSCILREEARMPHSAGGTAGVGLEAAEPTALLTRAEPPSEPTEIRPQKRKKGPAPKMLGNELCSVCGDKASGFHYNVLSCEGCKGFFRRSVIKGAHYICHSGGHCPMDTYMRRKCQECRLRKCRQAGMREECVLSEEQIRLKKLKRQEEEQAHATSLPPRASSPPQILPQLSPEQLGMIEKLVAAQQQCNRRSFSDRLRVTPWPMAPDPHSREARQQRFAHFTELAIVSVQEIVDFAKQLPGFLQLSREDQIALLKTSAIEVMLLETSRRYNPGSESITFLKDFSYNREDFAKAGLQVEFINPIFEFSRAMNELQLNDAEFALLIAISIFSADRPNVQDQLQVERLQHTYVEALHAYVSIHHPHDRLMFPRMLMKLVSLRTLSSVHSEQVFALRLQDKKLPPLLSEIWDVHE
Sequence of Estrogen receptor (Homo sapiens) (P03372 whole entry, looked up, the tested form may be a part): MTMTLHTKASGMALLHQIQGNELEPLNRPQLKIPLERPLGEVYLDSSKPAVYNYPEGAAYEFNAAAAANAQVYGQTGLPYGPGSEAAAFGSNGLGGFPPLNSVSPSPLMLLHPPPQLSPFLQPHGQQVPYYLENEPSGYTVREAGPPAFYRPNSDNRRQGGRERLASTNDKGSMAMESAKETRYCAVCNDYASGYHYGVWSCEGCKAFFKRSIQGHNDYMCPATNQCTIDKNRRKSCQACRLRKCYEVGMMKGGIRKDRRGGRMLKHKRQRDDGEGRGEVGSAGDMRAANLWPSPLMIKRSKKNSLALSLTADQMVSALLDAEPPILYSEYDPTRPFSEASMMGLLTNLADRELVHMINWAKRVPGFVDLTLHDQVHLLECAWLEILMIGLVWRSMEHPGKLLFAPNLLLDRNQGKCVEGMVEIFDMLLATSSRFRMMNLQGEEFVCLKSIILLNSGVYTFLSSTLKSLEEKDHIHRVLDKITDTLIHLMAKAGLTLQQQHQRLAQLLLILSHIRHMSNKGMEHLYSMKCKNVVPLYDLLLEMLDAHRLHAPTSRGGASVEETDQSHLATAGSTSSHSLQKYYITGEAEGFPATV
Sequence of Bile acid receptor (Homo sapiens) (Q96RI1 whole entry, looked up, the tested form may be a part): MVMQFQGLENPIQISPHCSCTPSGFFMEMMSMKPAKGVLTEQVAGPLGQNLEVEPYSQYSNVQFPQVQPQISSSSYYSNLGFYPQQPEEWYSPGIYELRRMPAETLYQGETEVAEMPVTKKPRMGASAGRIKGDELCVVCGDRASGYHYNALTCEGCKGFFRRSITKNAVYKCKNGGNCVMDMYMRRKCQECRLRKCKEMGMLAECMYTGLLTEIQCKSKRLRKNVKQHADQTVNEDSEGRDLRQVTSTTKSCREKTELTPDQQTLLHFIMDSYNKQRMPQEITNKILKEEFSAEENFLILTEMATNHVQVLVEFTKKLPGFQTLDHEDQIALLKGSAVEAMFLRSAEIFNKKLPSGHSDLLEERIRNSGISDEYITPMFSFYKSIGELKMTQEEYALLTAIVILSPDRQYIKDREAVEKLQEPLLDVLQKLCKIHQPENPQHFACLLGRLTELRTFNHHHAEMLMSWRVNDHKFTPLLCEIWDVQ

N#Cc1c[nH]cc1-c1cccc2c1OC(F)(F)O2
active: [4] 17.5 µM | [5] 2.84 µM | [6] 4.63 µM | [14] 7.82 µM
not listed: [17] | [18]
inactive: all other assays above

CSC(=O)c1c(C(F)F)nc(C(F)(F)F)c(C(=O)SC)c1CC(C)C
active: [4] 0.789 µM | [5] 8.26 µM | [14] 13.5 µM
not listed: [1] | [10] | [11] | [15] | [18]
inactive: all other assays above

COc1cc(OC)nc(NC(=O)NS(=O)(=O)c2ncccc2OCC(F)(F)F)n1
not listed: [9] | [12] | [15]
inactive: all other assays above

COC(=O)N(C(=O)N1CO[C@@]2(C(=O)OC)Cc3cc(Cl)ccc3C2=N1)c1ccc(OC(F)(F)F)cc1
active: [4] 2.98 µM
not listed: [8] | [9] | [10] | [12] | [17] | [18]
inactive: all other assays above

CC(C)=CC1C(C(=O)OCc2coc(Cc3ccccc3)c2)C1(C)C (centres undefined)
active: [4] 14.5 µM | [5] 19.6 µM | [14] 33.9 µM
not listed: [1] | [9] | [13] | [15]
inactive: all other assays above

CCNC(=O)NC(=O)C(C#N)=NOC
not listed: [8] | [9] | [10] | [12] | [13] | [15] | [18]
inactive: all other assays above

CCN(CC)c1nc(C)cc(OP(=S)(OC)OC)n1
active: [4] 25.4 µM | [5] 15.5 µM | [6] 50 µM | [14] 62.9 µM
not listed: [9] | [10] | [12] | [18]
inactive: all other assays above

O=C1C2CC=CCC2C(=O)N1SC(Cl)(Cl)Cl (centres undefined)
not listed: [9] | [12] | [14] | [18]
inactive: all other assays above
